Measurements reported in PubChem BioAssay AID372 (MTDP, 2006).
Where “and” joins values, the source holds several entries; their conditions need not be identical. Identical values can stand only once. The campaign covered roughly 100,000 compounds. About 770 (0.77%) were called active. Only a selection was taken, and actives are over-represented in it overall. Values without a mark were called inactive. No stated cut-off is given here; in the data, active means inhibition above about 50%; inactive means the rest.

Each molecule was assayed against Gag-Pol polyprotein (Human immunodeficiency virus type 1 group M subtype B (isolate HXB2)) (UniProt P04585) (assay: RNase H inhibition, HIV 1 Gag Pol polyprotein, FRET biochemical assay, screening (AID 372)). Details: HIV-1 RT RNase H, FRET RNA/DNA substrate fluorescence; at 10 µM; hits give high values.

Question: `Cc1ccc(Oc2ccc3noc4c3c2C(=O)c2ccccc2-4)cc1` was tested. Which inhibition did it give?
Answer: 8%

Question: Which inhibition does the source give for `C=CCc1ccc(OCCOc2cccc(/C=C3\SC(=S)N(CC)C3=O)c2)c(OC)c1` here?
Answer: 26%

Question: How did the inhibition turn out when `CCOc1ccc(NC(=S)NC(=O)/C=C/c2ccc(C)cc2)c([N+](=O)[O-])c1` was run?
Answer: 21%

Question: How did the inhibition turn out when `COc1ccccc1CC(=O)Nc1cccc(Br)c1` was run?
Answer: 67% (active)

Question: With `COc1ccccc1OCCOC(=O)Nc1ccc(Cl)c(Cl)c1` as the molecule, how does the inhibition read?
Answer: 10%

Question: How did the inhibition turn out when `CS(=O)(=O)N(CC(=O)NCCSc1ccc(Cl)cc1)c1ccc(Br)cc1` was run?
Answer: 8%

Question: `COc1ccc(-c2nn(-c3ccccc3)cc2/C=N/NS(=O)(=O)c2ccccc2)cc1` was tested. Which inhibition did it give?
Answer: 15%

Question: `COc1ccc(OCCOC(=O)Nc2ccc(Cl)c(Cl)c2)cc1` was tested. Which inhibition did it give?
Answer: 34%

Question: For `O=C(N/N=C/c1ccc2ccccc2c1)c1ccccc1O`, which inhibition is on record?
Answer: 14%

Question: How did the inhibition turn out when `O=C(Nc1cccc2ccccc12)/C(=C/c1ccccc1)c1ccccc1` was run?
Answer: 28%

Question: Which inhibition does the source give for `CCCOC(=O)c1ccc(NC(=O)c2cccc([N+](=O)[O-])c2)cc1` here?
Answer: 17%

Question: How did the inhibition turn out when `Cc1ccc(-n2c(O)c(/C=C3\C=Nc4ccccc43)c(=O)[nH]c2=S)cc1` was run?
Answer: 15%

Question: Which inhibition does the source give for `COc1ccccc1S(=O)(=O)CC(SC#N)c1ccccc1` (centres undefined) here?
Answer: 4%

Question: Which inhibition does the source give for `O=C1c2ccccc2C(=O)N1CCc1nc2ccccc2c(=O)n1-c1ccc(Br)cn1` here?
Answer: 40%

Question: How did the inhibition turn out when `CCOC(=O)c1c(-c2ccc(C(C)C)cc2)csc1N` was run?
Answer: 27%

Question: Which inhibition does the source give for `O=C(NC(=S)Nc1cccc(NC(=O)c2ccc(Cl)cc2Cl)c1)c1ccco1` here?
Answer: 11%

Question: `CN1C(=O)/C(=C\c2ccc(Sc3ccc(Cl)cc3)o2)SC1=S` was tested. Which inhibition did it give?
Answer: 22%

Question: Which inhibition does the source give for `CCc1ccc(OCCN2CCOCC2)cc1` here?
Answer: 50% (active)

Question: With `C(=N/Nc1nc2ccccc2o1)/c1ccc(N2CCOCC2)cc1` as the molecule, how does the inhibition read?
Answer: 20%

Question: How did the inhibition turn out when `COc1cc(/C=C/C(=O)c2c(-c3ccccc3)c3cc(Cl)ccc3[nH]c2=O)cc(Br)c1OC` was run?
Answer: 26%

Question: How did the inhibition turn out when `O=C(/C=C\Nc1ccccn1)c1ccc(Cl)cc1` was run?
Answer: 9%

Question: How did the inhibition turn out when `CCOc1cc(/C=C2\SC(=S)N(/N=C/c3ccc(O)c(OCC)c3)C2=O)ccc1O` was run?
Answer: 20%

Question: `COc1cccc(OC)c1OCC(O)CN1CCC(CN2C(=O)c3cccc4cccc(c34)C2=O)CC1` (centres undefined) was tested. Which inhibition did it give?
Answer: 19%

Question: For `C=CC(=O)NC1(CCC)CCCCC1`, which inhibition is on record?
Answer: 11%

Question: Which inhibition does the source give for `CCc1cccc(C)c1NC(=O)/C(C#N)=C/c1ccccc1` here?
Answer: 4%

Question: With `COc1ccc(/C=C/c2nc3sc4c(c3c(=O)o2)CCCC4)cc1` as the molecule, how does the inhibition read?
Answer: 14%

Question: How did the inhibition turn out when `Cc1ccc2[nH]c(=O)c(C(=O)/C=C/c3ccccc3Cl)c(-c3ccccc3)c2c1` was run?
Answer: 55% (active)

Question: For `Cc1cccc(N2CCN(CN3C(=O)/C(=C/c4ccc(C)o4)SC3=S)CC2)c1`, which inhibition is on record?
Answer: 2%

Question: Which inhibition does the source give for `Cc1nn(C(=O)C(C)N2C(=O)c3ccccc3C2=O)c(C)c1Br` (centres undefined) here?
Answer: 41%

Question: How did the inhibition turn out when `CCOc1ccc(N(CC(=O)NC(C)CC)S(=O)(=O)c2ccc(Br)cc2)cc1` (centres undefined) was run?
Answer: 5%

Question: With `CC1=C(C(=O)OC2CCCC2)C(c2ccccc2Cl)NC(=O)N1C` (centres undefined) as the molecule, how does the inhibition read?
Answer: 5%

Question: How did the inhibition turn out when `Cc1ccccc1OCC(=O)Nc1ccc2nn(-c3ccccc3)nc2c1` was run?
Answer: 8%

Question: How did the inhibition turn out when `O=C(N=Nc1c(O)[nH]c2ccc(Br)cc12)C1COc2cc3ccccc3cc2O1` (centres undefined) was run?
Answer: 4%

Question: `CCOC(=O)C1=C(C)N=c2s/c(=C\c3ccc([N+](=O)[O-])o3)c(=O)n2C1c1ccc(SC)cc1` (centres undefined) was tested. Which inhibition did it give?
Answer: 20%

Question: `O=[N+]([O-])c1ccc(C2Nc3ccc(I)cc3C3C=CCC32)cc1` (centres undefined) was tested. Which inhibition did it give?
Answer: 25%

Question: With `O=C(Nc1nc2ccc3ccccc3c2s1)c1ccc(Cl)cc1` as the molecule, how does the inhibition read?
Answer: 54% (active)

Question: With `COc1ccc(C2=C(c3ccc(OC)cc3)C3(c4ccccc4)C(=O)C2(c2ccccc2)C2C(=O)N(c4ccc(Br)cc4)C(=O)C23)cc1` (centres undefined) as the molecule, how does the inhibition read?
Answer: 42%

Question: Which inhibition does the source give for `O=C1C(N2CCOCC2)=C/C(=N\S(=O)(=O)c2ccc(Cl)cc2)c2ccccc21` here?
Answer: 61% (active)

Question: How did the inhibition turn out when `COc1cc(/C=N/NC(=O)COc2ccc(C(C)(C)CC(C)(C)C)cc2[N+](=O)[O-])ccc1OC(=O)c1ccc([N+](=O)[O-])cc1` was run?
Answer: 28%

Question: For `Oc1ccc(Br)cc1/C=N/c1c(-c2ccco2)nc2ccccn12`, which inhibition is on record?
Answer: 15%

Question: For `Cc1ccc2c(c1)-c1c(ssc1=S)C(C)(C)N2C(=O)c1ccco1`, which inhibition is on record?
Answer: 48%

Question: How did the inhibition turn out when `O=C1NC(=S)N(c2ccccc2F)C(=O)/C1=C/c1ccc(-c2ccc(Cl)cc2)o1` was run?
Answer: 14%

Question: `COc1cc(C2C(C(=O)/C=C/c3ccccc3)=C(O)C(=O)N2c2ccccn2)ccc1O` (centres undefined) was tested. Which inhibition did it give?
Answer: 6%

Question: How did the inhibition turn out when `Cc1nc(/N=C/c2ccc(Br)cc2)sc1C` was run?
Answer: 8%

Question: With `O=C(N/N=C/c1ccc(Cl)cc1Cl)c1ccccc1Cl` as the molecule, how does the inhibition read?
Answer: 5%

Question: Which inhibition does the source give for `O=C(NC(=S)Nc1nc(-c2cccc([N+](=O)[O-])c2)cs1)c1ccc(Cl)cc1` here?
Answer: 35%

Question: For `Cc1cc(=O)[nH]c(SCC(=O)c2ccc(Br)cc2)n1`, which inhibition is on record?
Answer: 4% and 9%

Question: For `CCOC(=O)C1=C(C)N=c2s/c(=C\c3ccc(-c4ccc([N+](=O)[O-])cc4)o3)c(=O)n2C1c1ccc2c(c1)OCO2` (centres undefined), which inhibition is on record?
Answer: 41%

Question: `CC1=CC(C)(C)N(C(=O)CSc2nc3ccccc3s2)c2cc(C)ccc21` was tested. Which inhibition did it give?
Answer: 20%

Question: With `CCOc1ccc(/C=C/c2c([N+](=O)[O-])c(=O)n(C)c(=O)n2C)cc1` as the molecule, how does the inhibition read?
Answer: 16%

Question: `O=C1NC(=S)NC(=O)C1=Cc1ccc(OCc2cccc3ccccc23)c(Br)c1` was tested. Which inhibition did it give?
Answer: 54% (active)

Question: For `Cc1ccc(C(=O)N2CCc3ccccc32)cc1[N+](=O)[O-]`, which inhibition is on record?
Answer: 5%

Question: With `O=C1S/C(=C/c2ccccc2F)C(=O)N1CNc1ccc(I)cc1` as the molecule, how does the inhibition read?
Answer: 57% (active)

Question: With `C[n+]1ccc(C(=O)N/N=C/c2ccc(Cl)cc2Cl)cc1` as the molecule, how does the inhibition read?
Answer: 0%

Question: `O=C(CC1SC(=Nc2ccccc2)N(c2ccccc2)C1=O)Nc1ccccc1` (centres undefined) was tested. Which inhibition did it give?
Answer: 58% (active)

Question: How did the inhibition turn out when `O=C(CSc1nc2ccc(N3C(=O)c4ccccc4C3=O)cc2s1)Nc1ccc(F)cc1` was run?
Answer: 11%

Question: Which inhibition does the source give for `O=[N+]([O-])c1ccc(N/N=C/c2cc(Br)c(O)c(Br)c2)cc1` here?
Answer: 24%

Question: `CCOC(=O)CNC(=O)c1ccc([N+](=O)[O-])cc1` was tested. Which inhibition did it give?
Answer: 4%

Question: How did the inhibition turn out when `COc1ccc2c(c1)-c1c(ssc1=S)C(C)(C)N2C(=O)CN1C(=O)c2ccccc2C1=O` was run?
Answer: 0%

Question: With `O=C1NC(=S)N(c2ccc(Br)cc2)C(=O)/C1=C/C=C/c1ccco1` as the molecule, how does the inhibition read?
Answer: 16%

Question: How did the inhibition turn out when `CC1CCN(C(=O)CCCN2C(=O)c3cccc4cccc(c34)C2=O)CC1` was run?
Answer: 56% (active)

Question: `N#C/C(=C\c1cc(Br)ccc1OCc1cccc2ccccc12)C(N)=O` was tested. Which inhibition did it give?
Answer: 30%

Question: How did the inhibition turn out when `O=c1c(-c2ccccc2Cl)c(C(F)(F)F)oc2c(O)c(O)ccc12` was run?
Answer: 41%

Question: `CCCOc1ccc(C(=O)Nc2ccc3oc(-c4c(F)c(F)c(F)c(F)c4F)nc3c2)cc1` was tested. Which inhibition did it give?
Answer: 14%

Question: `CCOC(=O)COc1ccc(/C=C2\C(=O)NC(=S)N(c3ccc(OCC)cc3)C2=O)cc1OC` was tested. Which inhibition did it give?
Answer: 9%

Question: Which inhibition does the source give for `Cc1ccc(N2C(=O)/C(=C/c3ccc(F)cc3)SC2=S)cc1C` here?
Answer: 6%

Question: How did the inhibition turn out when `COc1ccc(OC)c(/C=N/NC(=O)CSc2nc3ccccc3n2C)c1` was run?
Answer: 20%

Question: `CCCC1CCC(c2ccc(C(=O)CCN(C)C)cc2)CC1` (centres undefined) was tested. Which inhibition did it give?
Answer: 25%

Question: Which inhibition does the source give for `Nc1ccc(C2=Nc3cccc4cccc(c34)N2)cc1` here?
Answer: 56% (active)

Question: For `O=C1C=CC(=NS(=O)(=O)c2cccc([N+](=O)[O-])c2)C=C1`, which inhibition is on record?
Answer: 45%

Question: For `CC(C)c1ccc(/C=C2/C(=O)NN(c3ccccc3)C2=O)cc1`, which inhibition is on record?
Answer: 4%

Question: With `O=C1/C(=C/c2ccc(O)c(O)c2)SC(=S)N1c1cccc(F)c1` as the molecule, how does the inhibition read?
Answer: 84% (active)

Question: With `COc1cc(NC(=O)c2cccc(Br)c2)ccc1NC(=O)c1cc2ccccc2o1` as the molecule, how does the inhibition read?
Answer: 51% (active)

Question: Which inhibition does the source give for `COc1ccc(C(=O)OCC(=O)c2ccc([N+](=O)[O-])cc2)cc1OC` here?
Answer: 7%

Question: How did the inhibition turn out when `COc1ccc(N(CC(=O)N2CCCCC2)S(=O)(=O)c2ccccc2[N+](=O)[O-])c(OC)c1` was run?
Answer: 2%

Question: For `O=C1NC(=O)N(Cc2ccco2)C(=O)/C1=C\c1cn(Cc2ccc(Cl)cc2)c2ccccc12`, which inhibition is on record?
Answer: 37%

Question: `N#Cc1ccccc1COc1ccc(/C=C2/NC(=S)NC2=O)cc1` was tested. Which inhibition did it give?
Answer: 23%

Question: With `CC1=C(C#N)C(c2cccc(F)c2)C2=C(CC(c3ccccc3)CC2=O)N1` (centres undefined) as the molecule, how does the inhibition read?
Answer: 11%

Question: `Cc1ccnc(NC(=O)c2ccc(OCC(C)C)cc2)c1` was tested. Which inhibition did it give?
Answer: 0%

Question: Which inhibition does the source give for `Cc1c(N2C(=O)S/C(=C\c3ccc(N(C)C)cc3)C2=O)c(=O)n(-c2ccccc2)n1C` here?
Answer: 67% (active)

Question: `O=C1c2cccc3ccc(Cl)c(c23)C(=O)N1O` was tested. Which inhibition did it give?
Answer: 90% (active)

Question: `O=S(=O)(NCCSCc1ccccc1)c1ccc(Cl)cc1` was tested. Which inhibition did it give?
Answer: 15%

Question: With `CCOc1cc(/C=N/n2cnnc2)cc(Cl)c1OCCOc1cc(C)ccc1C(C)C` as the molecule, how does the inhibition read?
Answer: 10%

Question: How did the inhibition turn out when `O=C(Nc1nc2ccc3ccccc3c2s1)c1cccc(Cl)c1` was run?
Answer: 5%

Question: With `CC(C)(C)c1ccc(CNc2cc(N3CCOCC3)ccc2[N+](=O)[O-])cc1` as the molecule, how does the inhibition read?
Answer: 0%

Question: Which inhibition does the source give for `COc1ccccc1N=Cc1c(O)n(-c2ccccc2F)c(=O)[nH]c1=O` here?
Answer: 8%

Question: `CCCC(C)C(=O)Nc1cccc([N+](=O)[O-])c1C` (centres undefined) was tested. Which inhibition did it give?
Answer: 11%

Question: For `COc1ccc2c(c1)c(=O)oc1cc(OCC(=O)c3ccc(F)cc3)ccc12`, which inhibition is on record?
Answer: 34%

Question: For `O=C(Nc1ccc(O)cc1)Nc1ccc(Cl)cc1`, which inhibition is on record?
Answer: 17%

Question: With `CC(=O)Oc1ccc(C(=O)Nc2cccc([N+](=O)[O-])c2C)cc1` as the molecule, how does the inhibition read?
Answer: 6%

Question: For `O=C1NC(=O)N(c2ccc(Cl)cc2)C(=O)/C1=C/c1cccn1-c1ccccc1`, which inhibition is on record?
Answer: 12%

Question: For `O=[N+]([O-])c1ccc(N2CCOCC2)cc1Sc1cccc2cccnc12`, which inhibition is on record?
Answer: 24%

Question: `COc1ccc2oc(=O)c(-c3csc(/N=C/c4ccccc4O)n3)cc2c1` was tested. Which inhibition did it give?
Answer: 67% (active)

Question: Which inhibition does the source give for `CCOc1ccc(-n2nc3cc(C)c(N)cc3n2)cc1` here?
Answer: 24%
